The record followed here is PubChem BioAssay (NCATS).

The assay is described as follows: qHTS for identification of novel therapeutic agents for treatment of microphthalmiaassociated transcription factor (MiT) renal cell carcinoma (RCC) (AID 1963991). The settings on record: CellTiter-Glo, 48 h; for Potency: active = Z-AUC below -0.8 in all three lines; for z-score: stronger effect = lower value. An excerpt: PI: Marston Linehan Ph.D.
Urologic Oncology Branch, Center for Cancer Research (CCR)
National Cancer Institute (NCI), National Institute of Health (NIH), Bethesda, Maryland
MiT-Renal Cell Carcinoma (RCC) is characterized by genomic translocations involving microphthalmia-associated transcription factor (MiT) family members TFE3, TFEB, or MITF. MiT-RCC represents a specific subtype of sporadic RCC that is predominantly seen in young patients and can present with heterogeneous histological features making diagnosis challenging. Moreover, the disease biology of this aggressive cancer is poorly understood and there is no accepted standard of care therapy for patients with advanced disease. Tumor-derived cell lines have been established from human TFE3-RCC providing useful models for preclinical studies. TFE3-RCC tumor derived cell lines and their tissues of origin were characterized by IHC and gene expression analyses. An unbiased high-throughput drug screen was performed to identify novel therapeutic agents for treatment of MiT-RCC. Potential therapeutic candidates were validated in in vitro and in vivo preclinical studies. Mechanistic assays were conducted to confirm the on-target effects of drugs. The results of a high-throughput small molecule drug screen utilizing three TFE3-RCC tumor-derived cell lines identified five classes of agents with potential pharmacological efficacy, including inhibitors of phosphoinositide-3-kinase (PI3K) and mechanistic target of rapamycin (mTOR), and several additional agents, including the transcription inhibitor Mithramycin A. Upregulation of the cell surface marker GPNMB, a specific MiT transcriptional target, was confirmed in TFE3-RCC and evaluated as a therapeutic target using the GPNMB-targeted antibody-drug conjugate CDX-011. […] The results of the high-throughput drug screen and validation studies in TFE3-RCC tumor-derived cell lines have provided in vitro and in vivo preclinical data supporting the efficacy of the PI3K/mTOR inhibitor.
SEQUENCE No. (e.g., 1, 2, 3, etc.); […] (e.g., Cells, Incubation, Reagent, etc.); VALUE; DESCRIPTION.
1; Cells; 3 uL; white, solid-bottom Grenier assay plate.
2; Compounds; 23 nL; Kalypsis pin-tool (Wako USA).
3; Incubation; 48 hr; 37 C, 5% CO2, 95% humidity.
4; Reagent; 3 uL; CellTiter-Glo reagent (Promega).
5; Incubation; 15 min; room temperature.
6; Detection; Luminescence; ViewLux plate reader (PerkinElmer).
NOTES (numbers refer to Sequence numbers above)
1. Quantitative high-throughput screening (qHTS) of 1912 pharmacologically defined small molecule compounds was conducted on three TFE3-fusion cell lines bearing three different fusion partners (UOK109, UOK124, UOK145). Briefly, 500 cells in complete growth media were plated into white, solid-bottom, 1536-well tissue culture treated plates (Grenier Cat. 789173-F) using a Multidrop Combi cassette dispenser.
2. Twenty-three nanoliter of 1912 pharmacologically defined small molecule compounds of the NCATS Mechanism Interrogation PlatE (MIPE) version 4.0 were added to each assay plate using a Pintool Dispenser (Wako) equipped with 1536 pin head.
3. Plates were covered with stainless steel gasketed lids and incubated for 48 hours at standard cell culture conditions.
4. Viability was assessed by adding 3uL of CellTiter-Glo detection reagent (Promega).
5. Plates were covered with gasket lids and incubated for 15 minutes at room temperature.
6. Luminescence was measured on a ViewLux plate reader (PerkinElmer). Post-screen data processing used DMSO controls as 100% viability and empty wells as 0% viability and dose response curve fitting was done for all 11 concentrations for each compound.

The mark [1] stands for this setting: TFE3-RCC UOK109 viability, measured here: UOK109 Z-AUC.
The mark [2] stands for this setting: TFE3-RCC viability, measured here: UOK124 Z-AUC.
The mark [3] stands for this setting: TFE3-RCC viability, measured here: UOK145 Z-AUC.

Records with an inconclusive call do not appear. Calls of active or inactive are those of the source.
Potency means the concentration at half of the fitted maximal effect.

As for `CS(=O)(=O)N1CCN(Cc2cc3nc(-c4cccc5[nH]ncc45)nc(N4CCOCC4)c3s2)CC1`, the Potency (TFE3-RCC UOK109 viability) is 105 nM (active). For the same compound, the z-score reads like this: under setting [1], -1.55; under setting [2], -1.58; under setting [3], -1.5.
On the same counts, the results for `C=CCn1c(=O)c2cnc(Nc3ccc(N4CCN(C)CC4)cc3)nc2n1-c1cccc(C(C)(C)O)n1` are 235 nM (active), -1.89, -1.72 and -2.1.
On the same counts, the results for `Cc1ccc(NC(=O)C2(c3ccc4c(c3)OC(F)(F)O4)CC2)nc1-c1cccc(C(=O)O)c1` are 235 nM (active), -2.27, -1.92 and -1.79.
On the same counts, the results for `CC(C)[C@H](C(=O)Nc1ccc(C(=O)NO)cc1)c1ccccc1` are 1870 nM (active), -1.43, -1.8 and -1.54.
As for `CC(C)c1cnn2c(NCc3ccccc3)cc(N[C@@H](CO)[C@H](O)CO)nc12`, for the setting “TFE3-RCC UOK109 viability”, the Potency is 372 nM (active). Moreover, the z-score by setting is: under setting [1], -1.04; under setting [2], -0.933; under setting [3], -1.84.
On the same counts, the results for `CNC(=O)CN1CCC(Oc2cc3c(Nc4cccc(Cl)c4F)ncnc3cc2OC)CC1` are 1870 nM (active), -2.86, -2.18 and -1.75.
The like results for `COc1c(OCCCN2CCOCC2)ccc2c3n(c(=NC(=O)c4cnc(N)nc4)nc12)CCN3` were, in that order, 40.7 nM (active), -1.18, -2.73 and -1.79.
On the same counts, the results for `CCOc1cc2ncc(C#N)c(Nc3ccc(F)c(Cl)c3)c2cc1NC(=O)C=CCN(C)C` are 11.8 nM (active), -2.91, -1.47 and -1.07.
`O=C(O)[C@H](Cc1c[nH]c2ccccc12)N1C(=O)c2ccccc2C1=O` yielded a z-score under setting [1] of 0.59, a z-score under setting [2] of 0.462 and a z-score under setting [3] of 0.777.
As for `COc1ccc(CC2c3cc(OC)c(OC)cc3CC[N+]2(C)CCC(=O)OCCCCCOC(=O)CC[N+]2(C)CCc3cc(OC)c(OC)cc3C2Cc2ccc(OC)c(OC)c2)cc1OC` (stereo unspecified), the z-score was 1.41 under setting [1], 1.48 under setting [2] and 1.15 under setting [3].
The like results for `Clc1cccc(-n2nnnc2NCc2ccccc2Oc2ccccn2)c1Cl` were, in that order, -0.1, 0.284 and -0.372.
